Assay outcomes as filed in PubChem BioAssay.
HT1080-NT tox: kills 2HG-producing HT-1080-NT fibrosarcoma cells | 360,000 tested, 1.6% active | HT-1080-NT fibrosarcoma viability, CellTiter-Glo ATP luminescence, 48 h | Potency, µM (series often up to 46.1 µM), for inactives: at the highest dose activity, negative = less viability, usual class: cytotoxic;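 note: NT is the 2HG producing partner of a matched IDH1 knockdown line; potency is the fitted concentration of half-maximal effect; 0% = DMSO-treated cells and -100% = media-only wells without cells; nearly all actives have a fitted effect of over 55% in size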
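Viability by CellTiter-Glo luminescence after 48 h compound exposure at 37C of HT-1080-NT cells (750/well, RPMI, 5% FBS). % activity scaled between DMSO wells and medium-only wells, then curve-fitted and categorized by curve class.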
DT40 TDP1 no CPT: qHTS for Inhibitors of human tyrosyl-DNA phosphodiesterase 1 (TDP1): qHTS in cells in absence of CPT | AID 686978, 2013 | Potency, µM (doses to about 46.2 µM), without a hit: at the top dose activity change, negative = growth inhibition, most hits filed as inhibitors | DT40 Tdp1-/- hTDP1 cells, no CPT, ATP luminescence, 48 h | 420,000 tested, 15% active; note: potency is the fitted concentration of half-maximal effect; nearly all actives have a fitted effect of over 55% in size
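A cellular qHTS used chicken DT40 cells lacking endogenous Tdp1 but carrying stably transfected human TDP1. Compounds were applied without camptothecin, and cell growth kinetics were judged by ATP-dependent luminescence after ≥48 hr.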
DT40 TDP1 CPT: growth inhibition of DT40 Tdp1-/-;hTDP1 cells with camptothecin (screen for TDP1 inhibitors) | AID 686979 | Potency, µM (doses to about 46.2 µM), without a hit: at the highest dose activity change, negative = growth inhibition, most hits filed as inhibitors | 420,000 tested, 12% active | chicken DT40 Tdp1-/-;hTDP1 cells + 20 nM CPT, ATP luminescence, 48 h; note: potency is the fitted concentration of half-maximal effect; nearly all actives have a fitted effect of over 55% in size
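Cell growth measured by CellTiter-Glo luminescence after a minimum 48 h, 37 C compound exposure with 20 nM CPT in Tdp1-knockout DT40 cells stably expressing hTDP1, seeded 400/well; qHTS titration format.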
uPA generation: inhibitors of cell surface uPA generation; cell surface uPA generation assay, qHTS; Potency, µM (series often up to 38.3 µM), for the others: at the top dose activity change, negative = inhibition, actives largely listed as inhibitors; 330,000 tested, 0.31% active; AID 540303; active = well fitted inhibition curve with a large enough effect; inconclusive = small, poorly fitted or top-dose-only effect; inactive = no such curve, though single readings can be large or run the other way; tested in mouse RAW 264.7 cells; note: potency is the fitted concentration of half-maximal effect; nearly all actives have a fitted effect of over 55% in size
IL1B secr inh: inflammasome signaling inhibition, IL-1 beta readout; THP-1 LPS/ATP IL-1B secretion, AlphaLISA, 16 h; stronger effect = lower value; activity change, % at 57.5 µM; 360,000 tested, 4.7% active; AID 743279; in the data active = activity change below about -50%; inconclusive = mostly about -30% to -49%
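THP-1 cells pretreated 1 hr with compounds (up to 57.5 uM final), then stimulated with LPS (250 ng/mL final) plus ATP (1.25 mM final); secreted IL-1B measured by AlphaLISA after 16 hr, decreased signal indicating inhibition.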
HT1080 IDH1KD tx: kills HT-1080 cells with IDH1 knockdown. HT-1080 IDH1 knockdown viability, ATP luminescence, 48 h. Potency, µM (titrated, usually from 46.1 µM), without a hit: at the highest dose activity, negative = toxicity, usual class: cytotoxic. 360,000 tested, 2% active. AID 686971;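 note: potency is the fitted concentration of half-maximal effect; 0% = DMSO wells and -100% = cell-free medium wells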
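Knockdown cells (IDH1KD HT-1080) received compounds 2 h after plating at 750 cells/well and were kept 48 h at 37 °C in 5% FBS RPMI. A CellTiter-Glo luminescence read gave % activity for curve fitting.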
An asterisk follows results filed as active; ? = inconclusive; . = no result shown. An excerpt weighted towards active compounds, which were near 19% of everything screened. Unless noted, calls come from the whole dose curve; as a rule, active = well fitted curve in the direction sought with a large enough effect; inconclusive = small, poorly fitted or top-dose-only effect, or another doubt; inactive = no such curve, though single readings can be large; an effect the other way counts as inactive or inconclusive. Unless noted, % is set by controls: 0 for no effect and ±100 for the full control effect.

SMILES	HT1080-NT tox	DT40 TDP1 no CPT	DT40 TDP1 CPT	uPA generation	IL1B secr inh	HT1080 IDH1KD tx
Cc1ccc(O)c(C(=O)/C=C/c2ccc3c(c2)OCCCO3)c1	?	?	?	3.1%	-104.6*	?
Cc1ccc(N(CC(O)CN2CCCCC2)S(=O)(=O)c2ccc(C)cc2)cc1 (configuration not stated)	-10.6%	-3.5%	3.4%	-5.3%	0.0	-10.8%
O=C(Nc1ccc(OC(F)F)cc1)c1ccccn1	4.6%	2.7%	3.8%	-8.5%	2.4	1.7%
Cc1sc2nc(C3CC3)nc(N3CCN(C(=O)c4ccc(F)cc4)CC3)c2c1C	?	23.1µM*	?	-4.4%	-60.2*	?
Cc1ccc(S(=O)(=O)SC/C=C/CSS(=O)(=O)c2ccc(C)cc2)cc1	?	14.6µM*	?	0.8%	19.0	4.3%
CCC(CC)c1nn2c(=O)cc(COc3ccc(NC(=O)c4cccc(C)c4)cc3)nc2s1	.	?	1.1%	.	.	.
CC/C(=N/OC(=O)c1cccc(C)c1)C(=O)c1cccs1	0.8%	8.2%	-2.1%	-0.3%	31.8	8.9%
COc1ccc(CCNC(=O)c2cc(-c3ccc(Cl)c(Cl)c3)oc2C)cc1	-26.9%	?	?	4.0%	?	?
c1ccc2c(C(c3nnnn3-c3ccc4c(c3)OCCO4)N3CCCC3)ccnc2c1 (configuration not stated)	6.8%	?	-1.7%	.	51.4	1.2%
O=C(OC1CC2CC1[C@H]1CCCCN1C2=O)N1CCC(c2ccccc2)CC1 (some centres not stated)	-2.0%	16.4µM*	?	.	22.9	-5.8%
O=C(NNC(=S)NC(=O)c1ccc(F)cc1)c1ccncc1	-9.7%	23.1µM*	18.4µM*	0.5%	0.0	-26.1%
OCCN1CCN(c2cc(-c3ccc4ccccc4c3)nc3ccnn23)CC1	-19.4%	?	18.4µM*	.	-8.6	1.1%
O=C(Cn1nc(-c2ccc(Cl)cc2)ccc1=O)NCc1ccccc1Cl	.	?	-28.3%	.	.	.
O=C(CSc1nc(=O)n(Cc2ccco2)c2c1CCC2)Nc1cccc(F)c1	.	-19.8%	?	.	.	.
COC(=O)c1cc(Cl)c(NC(=O)C(C)C)cc1OC	16.9%	10.2%	27.5%	2.2%	0.0	13.1%
COc1ccc(C(=O)Oc2c(CN3CCOCC3)cc(Cl)c3cccnc23)cc1	20.6µM*	5.8µM*	8.2µM*	-2.6%	27.4	?
Cc1ccc(OCCN2CCC2(C)C(=O)Nc2ccc3c(c2)OCCO3)cc1 (configuration not stated)	-14.9%	18.4µM*	-97.8%	.	-109.5*	-20.5%
Cc1ccc(Cl)cc1N1CCN(Cc2nc3c(c(=O)[nH]c(=O)n3C)n2CCc2ccccc2)CC1	9.1%	?	16.4µM*	3.1%	4.2	6.7%
CCCCCCCCN1C(=O)[C@H](CC(=O)N2CCN(C(=O)C3CC3)CC2)C[C@@]2(C(=O)OCC)CCCC=C12	?	23.1µM*	23.1µM*	.	-65.8*	?
CSc1ncc(Cl)c(C(=O)N(Cc2ccccc2Cl)C2CCS(=O)(=O)C2)n1 (configuration not stated)	.	-11.2%	-3.6%	.	.	.
Cc1ccc(-c2nc3ccccc3o2)cc1NC(=S)NC(=O)/C=C/c1ccco1	?	2.91µM*	2.91µM*	-1.4%	-2.1	?
